{
  "source": "PubChem BioAssay AID743446",
  "about": "(Broad Institute, 2014)",
  "note": "Results with a measured potency or affinity are listed apart. Active and inactive are the calls of the source. No rule for the calls is given here.",
  "data": [
    {"assay": "HEK293 cell cytotoxicity, dose response, cytotoxicity control, plate reader, cherry-picked samples (AID 743446)", "settings": "hits give low values; at 26 µM unless noted", "values": [
      {"smiles": "O=C(O)c1nn(Cc2ccc(Cl)cc2Cl)c2ccccc12", "max activity": "19.3% [at 0.38 µM] (inactive)"},
      {"smiles": "CNC(=O)Oc1cccc(-c2cn3cc(Cl)ccc3n2)c1", "max activity": "27.7% [at 0.38 µM] (inactive)"},
      {"smiles": "O=Cc1cn(Cc2cccc([N+](=O)[O-])c2)c2ccccc12", "max activity": "-15.2% [at 12 µM] (inactive)"},
      {"smiles": "COC(=O)c1ccc(NC(=O)CSc2nc3ccc(N4C(=O)C5C6C=CC(C6)C5C4=O)cc3s2)cc1", "note": "(stereo not given)", "max activity": "-25.2% (inactive)"},
      {"smiles": "CC(C)(C)n1cc(C(=O)c2ccc3ccccc3c2O)cn1", "max activity": "-8.13% (inactive)"}
    ]}
  ]
}
